Laboratory results: PubChem BioAssay
Calls of active or inactive are those of the source. Unless noted, how the calls were made is not given here.

Legend:
[1] = system: XIP peptide (Xip251-270) binding; assay: XIP fragment 251-270 binding compounds – biochemical, small-molecule microarray, fluorescence 635/667 nm, 0.1 µg/mL protein, primary screen (AID 1182); conditions: fluorescent protein binding, 635 nm, higher = more signal, called active from +8 up or from −8 down
[2] = system: XIP peptide (Xip251-270); assay: compounds binding XIP fragment 251-270 – biochemical, small-molecule microarray, fluorescence 635/667 nm, 0.5 µg/mL protein, primary screen (AID 1183); conditions: fluorescence 635 nm, higher = more signal
[3] = blood-stage malaria parasite viability loss – strain 3D7, DAPI fluorescence, 100 nL, primary screen (AID 1184);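 further: parasites grown inside human red blood cells in medium with human serum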; conditions: P. falciparum 3D7 growth, 3 d, higher = more signal
[4] = target: Homeobox protein Hox-A13 (Mus musculus) (UniProt Q62424); assay: disruptors of Hoxa13 oligonucleotide interaction – biochemical, fluorescence polarization, labeled oligonucleotide, primary screen (AID 1185); conditions: Hoxa13:DNA binding, 15 min, higher = more signal, called active from +8 up or from −8 down
[5] = blockers of DNA damage checkpoint Chk1 activation – imaging, HeLa, hydroxyurea, phospho-Chk1 antibody, percent positive cells, primary screen (AID 1186); conditions: hydroxyurea-induced phospho-Chk1 immunofluorescence imaging, higher = more signal
[6] = blockers of DNA damage checkpoint Chk1 activation – imaging, HeLa, hydroxyurea, phospho-Chk1 nuclear intensity, primary screen (AID 1187); conditions: hydroxyurea-induced phospho-Chk1 immunofluorescence imaging, higher = more signal

Homeobox protein Hox-A13 (Mus musculus), sequence (Q62424 whole entry, looked up): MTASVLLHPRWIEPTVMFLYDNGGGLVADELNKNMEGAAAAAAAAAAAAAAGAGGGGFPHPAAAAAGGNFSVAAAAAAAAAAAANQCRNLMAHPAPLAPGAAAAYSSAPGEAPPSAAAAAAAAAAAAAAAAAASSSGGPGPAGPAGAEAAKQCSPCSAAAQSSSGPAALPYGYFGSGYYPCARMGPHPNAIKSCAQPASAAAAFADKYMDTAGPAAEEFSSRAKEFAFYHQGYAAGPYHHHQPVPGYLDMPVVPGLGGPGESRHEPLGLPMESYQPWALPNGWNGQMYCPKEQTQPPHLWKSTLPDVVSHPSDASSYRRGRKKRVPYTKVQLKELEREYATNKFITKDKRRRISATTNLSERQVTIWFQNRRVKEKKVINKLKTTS

Row | Structure (SMILES) | composite z-score [1] | composite z-score [2] | z-score [3] | z-score [4] | z-score [5] | z-score [6]
1 | CN(C)CCCN1C(=O)[C@@]2(Cc3ccccc31)c1ccccc1C(=O)N(Cc1ccccc1)[C@H]2c1ccc(CO)cc1 | 0.0022 (inactive) | 0.324 | -1.47 | 1.06 (inactive) | -0.384 (inactive) | -0.682 (inactive)
2 | Cc1cc(C)c(C(O)C2C=CC3C(=O)N(c4ccccc4)C(=O)C3N2Nc2ccc([N+](=O)[O-])cc2)c(C)c1 (configuration not stated) | 0.756 (inactive) | 0.783 | -0.569 | -1.86 (inactive) | 0.487 (inactive) | 0.596 (inactive)
3 | CCOC(=O)C1=CC[C@@H](c2cccc(Br)c2)N(S(=O)(=O)c2ccc(C)cc2)[C@H]1c1ccc([N+](=O)[O-])cc1 | 0.422 (inactive) | 0.707 | -1.92 | 4.18 (inactive) | 0.476 (inactive) | 0.508 (inactive)
4 | O=C1OCC=C[C@H]2OC34C=CCN(CCN5CCOCC5)C(=O)[C@H]3N(CCCCCO)C(=O)[C@@H]4[C@@H]12 (some centres not stated) | 0.102 (inactive) | 0.609 | -0.285 | -6.05 (inactive) | 0.513 (inactive) | -0.209 (inactive)
5 | COCCCNC(=O)[C@@]1(Cc2ccccc2)COC(c2ccc(OCCCO)cc2)=N1 | 0.506 (inactive) | 0.811 | -0.723 | -4.31 (inactive) | -0.0447 (inactive) | -0.109 (inactive)
6 | CCCCC=C[C@@H](NC(=O)CCc1ccccc1)c1ccccc1 | 0.286 (inactive) | 0.518 | -0.425 | -0.0682 (inactive) | -0.522 (inactive) | -0.805 (inactive)
7 | CCOC(=O)C1=CC[C@@H](c2ccc(N(CC)CC)cc2)N(S(=O)(=O)c2ccc(C)cc2)[C@H]1c1ccc([N+](=O)[O-])cc1 | 0.326 (inactive) | 0.357 | -2.1 | -1.99 (inactive) | 0.0638 (inactive) | -0.244 (inactive)
8 | COC(=O)[C@@]1(Cc2ccc(OC)cc2)[C@H]2c3cc(C(=O)N(C)C)n(CCF)c3C[C@H]2CN1C(=O)c1ccccc1 | 0.0026 (inactive) | 0.449 | -1.65 | -3.59 (inactive) | 0.326 (inactive) | -0.241 (inactive)
9 | CC(C)CCC[C@@H](C)[C@H]1CC[C@@]2(C)C3=C(CC[C@]12C)[C@@]1(C)CC[C@H](OC(=O)C(C)(C)C)C(C)(C)C1CC3 (some centres not stated) | 0.434 (inactive) | -0.0722 | -1.29 | -1.44 (inactive) | -1.13 (inactive) | -1.89 (inactive)
10 | O=C1O[C@H](c2ccccc2)[C@H](c2ccccc2)N2[C@H]1[C@@H](C(=O)N1CCCCCCC1)[C@]1(C(=O)Nc3ccccc31)[C@H]2c1ccc(O)cc1 | 4.72 (inactive) | 0.943 | 0.61 | 2.7 (inactive) | 0.323 (inactive) | 0.725 (inactive)
11 | CCCCCCC#C[Si](O[C@H](c1ccccc1)c1cn(Cc2cccc(Cl)c2)nn1)(C(C)C)C(C)C | -0.301 (inactive) | 0.0372 | -0.464 | 1.16 (inactive) | -0.195 (inactive) | -0.272 (inactive)
12 | CO[C@H]1O[C@H](CO)[C@@H](OC(=O)Nc2ccc(C(F)(F)F)cc2)[C@H](OC(=O)Nc2ccccc2)[C@H]1OC(=O)Nc1ccccc1 | 1.91 (inactive) | 0.911 | -2.56 | -5.12 (inactive) | -0.628 (inactive) | -0.699 (inactive)
13 | CC(C)(C)OC(=O)CC[C@@]1(C(=O)N2CCCCC2)N=C(c2ccc(OCCCO)cc2)O[C@@H]1c1ccccc1N=[N+]=[N-] | 0.416 (inactive) | 0.83 | -2.08 | -3.63 (inactive) | -0.184 (inactive) | -0.414 (inactive)
14 | C=CC[C@]1(C(=O)N(C)C)N=C(c2ccc(OCCCO)cc2)O[C@H]1c1ccccc1 | 0.39 (inactive) | 0.643 | -2.08 | -4.25 (inactive) | -0.271 (inactive) | 0.109 (inactive)
15 | COC(=O)C(CC#Cc1ccc2c(c1)[C@]1(C(=O)N2)[C@H](c2ccc(O)cc2)N2[C@H](c3ccccc3)[C@H](c3ccccc3)OC(=O)[C@H]2[C@@H]1C(N)=O)C(=O)OC | -0.609 (inactive) | -2.27 | 0.38 | 0.452 (inactive) | -0.174 (inactive) | -0.279 (inactive)
16 | CC1CC/C=C\[C@H]2OC34C=CCN(Cc5ccccc5)C(=O)[C@H]3N(CCO)C(=O)[C@@H]4C2C(=O)O1 (some centres not stated) | 0.449 (inactive) | 0.108 | -1.56 | -4.51 (inactive) | -0.455 (inactive) | -0.466 (inactive)

Row | Structure (SMILES) | composite z-score [1] | composite z-score [2] | z-score [3] | z-score [4] | z-score [5] | z-score [6]
17 | COC(=O)C(CC#Cc1ccc2c(c1)[C@]1(C(=O)N2)[C@H](c2ccc(OCCO)cc2)N2[C@H](c3ccccc3)[C@H](c3ccccc3)OC(=O)[C@H]2[C@@H]1C(=O)O)C(=O)OC | 0.817 (inactive) | 0.862 | 0.663 | -5.67 (inactive) | 0.0445 (inactive) | 0.436 (inactive)
18 | O=C1C[C@@](C(=O)NCc2ccccc2)(c2ccc([N+](=O)[O-])cc2)[C@@H](c2ccc(CO)cc2I)N1C1CCCCC1 | 0.193 (inactive) | 0.676 | -1.45 | -3.45 (inactive) | 0.173 (inactive) | 0.408 (inactive)
19 | CCCC=C(CCC)[C@@H](NS(=O)(=O)c1cccc2cccnc12)c1ccc(C(=O)OC)cc1 | -0.357 (inactive) | 0.315 | -0.271 | -2.22 (inactive) | -0.767 (inactive) | -0.492 (inactive)
20 | O=C1CSC(c2cccc([N+](=O)[O-])c2)N1c1ccccc1 (configuration not stated) | 0.0504 (inactive) | 0.143 | 0.464 | 1.07 (inactive) | 0.0304 (inactive) | -0.174 (inactive)
21 | C/C=C/[C@@H](CCn1cc([C@H](O)c2ccccc2)nn1)[Si](C)(C)c1ccc(OC)cc1 | 0.895 (inactive) | 0.778 | -0.689 | -6.33 (inactive) | 0.546 (inactive) | -0.159 (inactive)
22 | COCCCNC(=O)[C@]1(Cc2ccccc2CN=[N+]=[N-])N=C(c2ccc(OCCCO)cc2)O[C@@H]1c1ccccc1CN=[N+]=[N-] | 0.22 (inactive) | 0.744 | -2.48 | -2.43 (inactive) | -0.0731 (inactive) | -0.303 (inactive)
23 | CC(C)=CCCC(C)=CC(O)C1C=CC2C(=O)N(c3ccccc3)C(=O)C2N1Nc1ccc([N+](=O)[O-])cc1 (configuration not stated) | 0.174 (inactive) | 0.817 | -0.0908 | -4.57 (inactive) | 0.458 (inactive) | -0.178 (inactive)
24 | CC1CC/C=C\[C@H]2OC34C=CCN(c5ccc(Cl)cc5)C(=O)[C@H]3N(C(CO)C(C)C)C(=O)[C@]4(C)C2C(=O)O1 (some centres not stated) | -0.279 (inactive) | 0.277 | -0.0809 | -5.44 (inactive) | -0.466 (inactive) | -0.512 (inactive)
25 | CC(C)NC(=O)[C@@H]1c2ccccc2C(=O)N(Cc2cc(C(F)(F)F)cc(C(F)(F)F)c2)[C@H]1c1ccc(CO)cc1 | 1.14 (inactive) | 0.55 | -0.337 | -3.9 (inactive) | 0.349 (inactive) | 0.622 (inactive)
26 | COC(=O)[C@@]1(Cc2ccc(OC)cc2)[C@H]2c3cc(C(=O)N(C)C)n(Cc4cc(C)n(C)n4)c3C[C@H]2CN1C(=O)c1ccccc1 | 0.254 (inactive) | 0.762 | -1.63 | -5.1 (inactive) | 0.53 (inactive) | 0.263 (inactive)
27 | Cc1cc(C)c(C(O)C2C=CC3C(=O)N(c4ccccc4)C(=O)C3N2Nc2ccccc2)c(C)c1 (configuration not stated) | 0.733 (inactive) | 0.79 | -0.0689 | -3.33 (inactive) | 0.826 (inactive) | 0.41 (inactive)
28 | COCCCNC(=O)[C@@H]1c2ccccc2C(=O)N(c2ccc(C)cn2)[C@H]1c1ccc(CO)cc1 | -0.0692 (inactive) | 0.305 | -1.38 | -0.943 (inactive) | -0.106 (inactive) | 0.236 (inactive)
29 | OCCCC1=CC(c2cccs2)N(Cc2cccc(OC(F)(F)F)c2)CC1 (configuration not stated) | -0.512 (inactive) | 0.754 | -0.717 | -2.9 (inactive) | 0.439 (inactive) | 0.513 (inactive)
30 | CN(C)C(=O)[C@]1(Cc2ccccc2N=[N+]=[N-])N=C(c2ccc(OCCCO)cc2)O[C@@H]1c1ccccc1CN=[N+]=[N-] | 0.304 (inactive) | 0.312 | -2.48 | -4.68 (inactive) | -0.191 (inactive) | 0.269 (inactive)
31 | C[C@]12C(=O)N(CCCO)[C@@H]3C(=O)N(c4ccc(Cl)cc4)CC=CC31O[C@@H]1/C=C\CCCOC(=O)C12 (some centres not stated) | -0.232 (inactive) | -0.271 | 0.571 | -6.08 (inactive) | -0.647 (inactive) | -0.0294 (inactive)
32 | C[N+](C)(C)CCCC[C@@H]1NC(=O)[C@@H]2C[C@H](C(=O)NCCCCCNC(=O)CS)[C@H](c3cccc(OCCO)c3)N2C1=O | 0.17 (inactive) | -0.0808 | 0.0793 | -3.31 (inactive) | -0.209 (inactive) | -0.123 (inactive)
